# Measured values taken from PubChem BioAssay (NCATS).
# Values without a mark were called inactive. Results filed as inconclusive are left out. A call without a number means that no potency is given here. The source made the active and inactive calls. Unless noted, calls follow the shape of the full dose curve.
# What was measured:
# [1] = qHTS to identify inhibitors of the type 1 interferon - major histocompatibility complex class I in skeletal muscle: primary screen against the NCATS Mechanism Interrogation Plate v5.0 (MIPE) Libary (AID 1347411; active = well fitted curve in the direction sought with a large enough effect; an effect the other way counts as inactive or inconclusive; also: nearly all actives have a fitted effect of over 65% in size; also: potency is read from the fitted curve at half-maximal effect)
# Summary of the method: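 HLA-B HiBit myoblasts, dexamethasone-free medium + 4 ng/ml IFN-b, 24 h compound, 11-pt 1:3 from 46 uM final. Readout: Nano-Glo HiBiT lytic luminescence after 10 min lysis, RT.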
# [2] = target: Protein phosphatase 1D (Homo sapiens) (UniProt O15297); assay: RapidFire Mass Spectrometry qHTS Assay for Modulators of WT P53-Induced Phosphatase 1 (WIP1) (AID 1347424; active = well fitted curve in the direction sought with a large enough effect; an effect the other way counts as inactive or inconclusive; also: series mostly up to about 63 µM)
# Summary of the method: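 RapidFire MS readout of dephosphorylated VEPPL-S-QETFS product, with 1 uM isotope-labelled peptide standard. Reaction: 10 nM WIP1, 2 uM phosphopeptide substrate, 5 min, room temperature, after 1 h compound preincubation; stopped with 0.5% formic acid.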
# [3] = target: Protein phosphatase 1D (Homo sapiens) (UniProt O15297); assay: Rhodamine-PBP qHTS Assay for Modulators of WT P53-Induced Phosphatase 1 (WIP1) (AID 1347425; active = well fitted curve in the direction sought with a large enough effect; an effect the other way counts as inactive or inconclusive)
# Summary of the method: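 WIP1 (5 nM final) was preincubated with compound for 1 hour at room temperature. It then dephosphorylated 10 uM VEPPL-pS-QETFS peptide in Tris-HCl pH 7.5 with 30 mM MgCl2. Released Pi was detected by 10 uM Rh-PBP fluorescence (ex 525/em 598 nm) read at 1-min intervals for 11 min, as delta f1 - f0.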
# [4] = Validation qHTS assay for inhibitors of Activation Induced Cytidine Deaminase (AID): UDG Counterscreen signal (AID 1347427; active = well fitted curve in the direction sought with a large enough effect; an effect the other way counts as inactive or inconclusive)
# Summary of the method: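 Fluorescence at 560 nm excitation, 665 nm emission reports UDG signal after 250 mM NaOH (2x) addition and 30 min. Enzymes (AID 1 uM, UDG 2 U/mL, at 4/3x) preincubated 10 min with compound, then 4 h with 4x 250 nM DJC20/DJC23 substrate at room temperature.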
# [5] = target: Single-stranded DNA cytosine deaminase (Homo sapiens) (UniProt Q9GZX7); assay: Validation qHTS assay for inhibitors of Activation Induced Cytidine Deaminase (AID): AID signal (AID 1347429; active = well fitted curve in the direction sought with a large enough effect; an effect the other way counts as inactive or inconclusive)
# Summary of the method: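 AID+UDG coupled FRET deamination; cpds up to 114 uM final; DJC20/DJC23 substrate, 4 hr RT; NaOH stop, 30 min RT; read Ex 540/Em 590.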
# [6] = Confirmatory qHTS for VERO E6 Cytotoxicity Assay: Counterscreen for SARS-CoV-2 CPE Assay (AID 1508605); also: series mostly up to about 20 µM; nearly all actives have a fitted effect of over 60% in size
# [7] = Confirmatory qHTS for activators (rescue) of SARS-CoV-2 Cytopathic Effect (CPE) (AID 1508606); also: potency is read from the fitted curve at half-maximal effect; nearly all actives have a fitted effect of over 70% in size
# [8] = Primary qHTS for inhibitors of SARS-S pseudo-typed particle cell entry (AID 1479145); also: nearly all actives have a fitted effect of over 45% in size
# [9] = Primary qHTS for Huh7 cytotoxicity: counterscreen for inhibitors of MERS-S pseudotyped particle cell entry (AID 1479147)
# [10] = Primary qHTS for inhibitors of MERS-S pseudo-typed particle cell entry (AID 1479149); also: nearly all actives have a fitted effect of over 60% in size
# [11] = Primary qHTS for Vero E6 cytotoxicity: counterscreen for inhibitors of SARS-S pseudo-typed particle cell entry (AID 1479150)
# Sequence of Protein phosphatase 1D (Homo sapiens) (O15297 whole entry, looked up): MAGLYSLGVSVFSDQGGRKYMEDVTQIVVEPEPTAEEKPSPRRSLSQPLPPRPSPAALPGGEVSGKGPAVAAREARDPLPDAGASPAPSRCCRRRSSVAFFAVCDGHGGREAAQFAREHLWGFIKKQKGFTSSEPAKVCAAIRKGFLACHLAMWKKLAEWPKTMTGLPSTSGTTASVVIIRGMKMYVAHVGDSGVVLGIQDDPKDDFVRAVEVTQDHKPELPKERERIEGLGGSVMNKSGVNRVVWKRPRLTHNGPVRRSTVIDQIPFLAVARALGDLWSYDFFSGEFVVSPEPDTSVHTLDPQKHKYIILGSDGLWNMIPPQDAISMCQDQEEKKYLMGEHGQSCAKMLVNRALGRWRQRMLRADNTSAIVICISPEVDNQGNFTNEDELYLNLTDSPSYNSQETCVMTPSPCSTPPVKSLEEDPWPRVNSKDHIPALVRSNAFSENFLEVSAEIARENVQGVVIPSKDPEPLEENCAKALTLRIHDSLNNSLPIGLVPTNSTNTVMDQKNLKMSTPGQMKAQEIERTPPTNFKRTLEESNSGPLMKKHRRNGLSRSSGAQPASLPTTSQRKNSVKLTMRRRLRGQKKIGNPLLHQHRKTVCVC
# Sequence of Single-stranded DNA cytosine deaminase (Homo sapiens) (Q9GZX7 whole entry, looked up): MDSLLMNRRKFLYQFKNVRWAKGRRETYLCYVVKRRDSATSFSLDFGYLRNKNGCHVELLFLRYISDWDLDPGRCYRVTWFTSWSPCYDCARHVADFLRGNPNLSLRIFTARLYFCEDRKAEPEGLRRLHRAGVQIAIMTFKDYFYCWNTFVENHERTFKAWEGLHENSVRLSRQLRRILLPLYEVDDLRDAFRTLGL
structure (smiles),measurement,setting,value
O=c1[nH]c2ccccc2n1C1CCN(Cc2ccc(-c3[nH]c4cc5ncnc5cc4nc3-c3ccccc3)cc2)CC1,Potency,[1],inactive
O=C(O)COc1nc(Cl)c(Cl)cc1Cl,Potency,[2],inactive
same,outcome,[3],inactive
CCCCCCCCc1ccc(O)cc1,Potency,[2],inactive
CCC1(CCC(C)C)C(=O)NC(=O)NC1=O,Potency,[2],inactive
same,outcome,[3],inactive
C/C=C(/C)C(=O)O[C@H]1C(C)=C2[C@H]([C@@H]1OC(=O)CCCCCCC)[C@@](C)(OC(C)=O)C[C@H](OC(=O)CCC)[C@@]1(O)[C@H]2OC(=O)[C@@]1(C)O,Potency,[1],0.0165 µM (active)
same,outcome,[4],inactive
same,outcome,[5],inactive
CC1(N2CCC(n3c([C@@H]4CCCNC4)nc4ccccc43)CC2)CCCCCCC1,Potency,[1],inactive
same,Potency,[6],inactive
same,Potency,[7],2.82 µM (active)
CCNC(=O)CC1N=C(c2ccc(Cl)cc2)c2cc(OC)ccc2-n2c(C)nnc21 (centres undefined),Potency,[1],inactive
CCNC(=O)C[C@@H]1N=C(c2ccc(Cl)cc2)c2cc(OC)ccc2-n2c(C)nnc21,Potency,[1],inactive
CO/C=C(/C(=O)OC)c1ccccc1Oc1cc(Oc2ccccc2C#N)ncn1,Potency,[2],inactive
same,outcome,[3],inactive
CCOCCOC(C)=O,Potency,[2],inactive
same,outcome,[3],inactive
CC(C)NCC(O)c1ccc([N+](=O)[O-])cc1 (centres undefined),Potency,[2],inactive
same,outcome,[3],inactive
O=C(O)c1ccccn1,Potency,[8],inactive
same,Potency,[9],inactive
same,Potency,[10],inactive
same,Potency,[11],inactive
O=C(O)c1cc(Oc2ccc(C(F)(F)F)cc2Cl)ccc1[N+](=O)[O-],outcome,[3],inactive
CCC(C)(Oc1ccc(C2(c3ccc(OC(C)(CC)C(=O)O)cc3)CCCCC2)cc1)C(=O)O (centres undefined),Potency,[8],inactive
same,Potency,[9],inactive
same,Potency,[10],inactive
same,Potency,[11],inactive
CC(C[N+](C)(C)C)OC(N)=O (centres undefined),Potency,[8],inactive
same,Potency,[9],inactive
same,Potency,[10],inactive
same,Potency,[11],inactive
CCCCCCCCCCCCCCCC[N+](C)(C)C,Potency,[2],inactive
same,outcome,[3],inactive
same,Potency,[9],inactive
O=[N+]([O-])c1ccc([As](=O)(O)O)cc1,Potency,[2],inactive
same,outcome,[3],inactive
same,Potency,[8],inactive
same,Potency,[9],inactive
same,Potency,[11],inactive
COC(=O)c1cncn1C(C)c1ccccc1 (centres undefined),Potency,[2],inactive
same,outcome,[3],inactive
same,Potency,[8],inactive
same,Potency,[9],inactive
same,Potency,[10],inactive
same,Potency,[11],inactive
CN[C@@H](C)[C@H](O)c1ccccc1,Potency,[2],inactive
same,outcome,[3],inactive
c1ccc(C2(c3ccccc3)CC2C2=NCCN2)cc1 (centres undefined),outcome,[4],inactive
same,outcome,[5],inactive
same,Potency,[9],inactive
same,Potency,[10],inactive
same,Potency,[11],inactive
CC(O)CN1CCN(CC(=O)[O-])CCN(CC(=O)[O-])CCN(CC(=O)[O-])CC1.[Gd+3] (centres undefined),Potency,[2],inactive
same,outcome,[3],inactive
O=[N+]([O-])c1c(Cl)c(Cl)cc(Cl)c1Cl,Potency,[2],inactive
same,outcome,[3],inactive
Nc1ccc(Cl)cc1N,outcome,[3],inactive
CC(C)(C)c1nnc(NS(=O)(=O)c2ccccc2)s1,Potency,[8],inactive
same,Potency,[9],inactive
same,Potency,[10],inactive
CCOc1cc(NC(C)=O)ccc1C(=O)OC,Potency,[8],inactive
same,Potency,[9],inactive
same,Potency,[10],inactive
same,Potency,[11],inactive
N#C/C(=C1\SCC(c2ccccc2Cl)S1)n1ccnc1 (centres undefined),Potency,[8],inactive
same,Potency,[9],inactive
same,Potency,[10],inactive
same,Potency,[11],inactive
O=C(O)CCCOc1ccc(Cl)cc1Cl,Potency,[2],inactive
same,outcome,[3],inactive
c1cc2ccc3cccc4ccc(c1)c2c34,Potency,[2],inactive
same,outcome,[3],inactive
CC[N+]1(CCOC(=O)C(O)(c2ccccc2)c2ccccc2)CCCCC1,Potency,[2],inactive
same,outcome,[3],inactive
same,Potency,[8],inactive
same,Potency,[9],inactive
same,Potency,[10],inactive
same,Potency,[11],inactive
CN(C)CC/C=C1/c2ccccc2COc2ccc(CC(=O)O)cc21,Potency,[8],inactive
same,Potency,[9],inactive
same,Potency,[10],inactive
same,Potency,[11],inactive
OCCCBr,Potency,[2],inactive
same,outcome,[3],inactive
COCCOCCO,Potency,[2],inactive
same,outcome,[3],inactive
O=C(O)COc1ccccc1,Potency,[2],inactive
same,outcome,[3],inactive
same,Potency,[8],inactive
same,Potency,[9],inactive
same,Potency,[10],inactive
same,Potency,[11],inactive
O=[N+]([O-])c1cc([N+](=O)[O-])c2ccccc2c1,Potency,[2],inactive
same,outcome,[3],inactive
C=CCC1=C(C)C(OC(=O)C2C(C=C(C)C)C2(C)C)CC1=O (centres undefined),Potency,[2],inactive
same,outcome,[3],inactive
CC1(C)CC/C(=C/c2ccc(Cl)cc2)C1(O)Cn1cncn1 (centres undefined),Potency,[2],inactive
same,outcome,[3],inactive
CCCCCCCC(=O)OCC(O)CO (centres undefined),Potency,[8],inactive
same,Potency,[9],inactive
same,Potency,[10],inactive
same,Potency,[11],inactive
